Records with an inconclusive call do not appear. Where a call stands in place of a potency, no number is given. Active and inactive are the calls of the source. Unless noted, calls follow the shape of the dose curve; as a rule, active = well fitted curve in the direction sought with a large enough effect in the repeat runs; inconclusive = weak or mixed curves; inactive = no such curve, though single readings can be large; an effect the other way counts as inactive or inconclusive.

A short description of one assay: qHTS assay to identify small molecule agonists of the progesterone receptor (PR) signaling pathway - cell viability counter screen (AID 1346799; calls by dose curve; also: nearly all actives have a fitted effect of over 45% in size; also: potency is read from the fitted curve at half-maximal effect). Particulars: PR-UAS-bla HEK293T viability, CellTiter-Glo luminescence, 16 h; series mostly up to 92.4 µM. The procedure, abridged: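 Luminescence from CellTiter-Glo, added after the beta-lactamase FRET read in the same wells, gave cytotoxicity in PR-UAS-bla HEK293T cells treated with compounds for 16 hr at 37C.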
Regarding `C=CC(=O)NC(C)C`, the Potency result is “inactive”.
The same measure, in the same setting: to `CCCCCCCCCCCCCCCC(=O)OCC` belongs “inactive”.
Same read-out and setting: next, `CC(C)(C)C1(CCc2ccc(Cl)cc2)CO1` (stereo unspecified): “inactive”; `CC(=O)Oc1cccc(O)c1`: “inactive”; `CSCC[C@H](NC(=O)[C@H](Cc1c[nH]c2ccccc12)NC(=O)CCNC(=O)OC(C)(C)C)C(=O)N[C@@H](CC(=O)O)C(=O)N[C@@H](Cc1ccccc1)C(N)=O`: “inactive”.
With `CC(C)(C)S`, the Potency entry is “inactive”.
Consider `FC(F)(F)C(F)(F)C(F)(F)C(F)(F)CCI`, for which the Potency entry is “inactive”.
The same measure, in the same setting: next, `C=Cc1ccc(OC(C)=O)cc1`: “inactive”.
The same measure, in the same setting: to `CCCCCCCC(=O)OCCCCCC` belongs “inactive”; to `O=C(O)CCC(=O)OC[C@@H](NC(=O)C(Cl)Cl)[C@H](O)c1ccc([N+](=O)[O-])cc1`, “inactive”.
Consider `CCOC(=O)N1CCC(Nc2ccc(Cl)cc2N)CC1`, for which the Potency result is “inactive”.
For `O=C1[C@@H]2[C@H]3CC[C@H](C3)[C@@H]2C(=O)N1CCCCN1CCN(c2ncccn2)CC1`, the Potency result was “inactive”.
On to `CC(=O)C(=O)CC(C)C`, for which the Potency entry was “inactive”.
In the case of `CCCCCCCC/C=C\CCCCCCCC(=O)OCCO`, the Potency entry is “inactive”.
For `O=C1OC(=O)c2c(Br)c(Br)c(Br)c(Br)c21`, the Potency result is “inactive”.
The same measure, in the same setting: next, `CN1CCCN(C(c2ccccc2)c2ccc(Cl)cc2)CC1` (stereo unspecified): 13.3 µM (active); `CNc1c2c(nn1C)CCCC2`: “inactive”.
As to `CCCCC[C@H](O)/C=C/[C@H]1[C@H](O)CC(=O)[C@@H]1C/C=C\CCCC(=O)O`, the Potency entry was “inactive”.
Still for that read-out and setting: next, `COC(C)(C)OC`: “inactive”; `CCCCCCCC/C=C/C(=O)O`: “inactive”.
Consider `O=C(O)CCC(=O)c1ccc(-c2ccccc2)cc1`, for which the Potency result is “inactive”.
Still for that read-out and setting: next, `CCN(CC)c1cccc(O)c1`: “inactive”.
The same measure, in the same setting: next, `O=C1NC(=O)c2cccc3cccc1c23`: “inactive”.
On the same count and under the same terms, to `CC(C)c1ccc(C(=O)N=C(N)N)cc1S(C)(=O)=O` belongs “inactive”; to `O=C(CCS)OCC(COC(=O)CCS)(COC(=O)CCS)COC(=O)CCS`, “inactive”.
For the compound `CC(C)(O)CCc1ccccc1`, the Potency entry is “inactive”.

A further assay is described as follows: qHTS assay to identify small molecule antagonists of the TGF-beta/Smad signaling pathway - cell viability counter screen (AID 1346824). Also: nearly all actives have a fitted effect of over 50% in size. As to conditions: SBE-bla HEK293T viability, CellTiter-Glo luminescence; series mostly up to 76.8 µM. Put shortly:
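Cytotoxicity counter-screen run in the same wells as the beta-lactamase Smad reporter read: CellTiter-Glo luminescence after 30 min at room temperature. HEK 293T SBE-bla cells had 5 hr compound exposure at 37 C with TGF-beta1 (0.25 ng/mL stock).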
On to `C=CC(=O)NC(C)C`, for which the compound was classed as inactive.
As for `CCCCCCCCCCCCCCCC(=O)OCC`, the compound was called inactive.
On the same count and under the same terms, next, `CC(C)(C)C1(CCc2ccc(Cl)cc2)CO1` (stereo unspecified): “inactive”; `CC(=O)Oc1cccc(O)c1`: “inactive”; `CSCC[C@H](NC(=O)[C@H](Cc1c[nH]c2ccccc12)NC(=O)CCNC(=O)OC(C)(C)C)C(=O)N[C@@H](CC(=O)O)C(=O)N[C@@H](Cc1ccccc1)C(N)=O`: “inactive”.
`O=C(Oc1ccccc1)c1ccc2ccccc2c1O`: the outcome was inactive.
Same read-out and setting: to `CC(C)(C)S` belongs “inactive”; to `CC[C@H]1OC(=O)[C@H](C)[C@@H](O[C@H]2C[C@@](C)(OC)[C@@H](O)[C@H](C)O2)[C@H](C)[C@@H](O[C@@H]2O[C@H](C)C[C@H](N(C)C)[C@H]2O)[C@](C)(O)C[C@@H](C)/C(=N\OCOCCOC)[C@H](C)[C@@H](O)[C@]1(C)O`, “inactive”.
Consider `FC(F)(F)C(F)(F)C(F)(F)C(F)(F)CCI`, for which the compound was classed as inactive.
Still for that read-out and setting: next, `C=Cc1ccc(OC(C)=O)cc1`: “inactive”.
Same read-out and setting: next, `CCCCCCCC(=O)OCCCCCC`: “inactive”; `CCCCCCCCCCCC(=O)OCC(O)CO` (stereo unspecified): “inactive”; `O=C(O)CCC(=O)OC[C@@H](NC(=O)C(Cl)Cl)[C@H](O)c1ccc([N+](=O)[O-])cc1`: “inactive”.
The same measure, in the same setting: next, `CCOC(=O)N1CCC(Nc2ccc(Cl)cc2N)CC1`: “inactive”; `NC(=O)c1ccccc1[N+](=O)[O-]`: “inactive”.
In the case of `O=C1[C@@H]2[C@H]3CC[C@H](C3)[C@@H]2C(=O)N1CCCCN1CCN(c2ncccn2)CC1`, the compound was classed as inactive.
Regarding `CC(=O)C(=O)CC(C)C`, the compound was classed as inactive.
Same read-out and setting: next, `CCCCCCCC/C=C\CCCCCCCC(=O)OCCO`: “inactive”; `O=C1OC(=O)c2c(Br)c(Br)c(Br)c(Br)c21`: “inactive”.
As for `O=C(NS(=O)(=O)/C=C/c1ccccc1)c1ccc(F)cc1Cl`, the result was inactive.
As to `CNc1c2c(nn1C)CCCC2`, the result was inactive.
On to `CCCCC[C@H](O)/C=C/[C@H]1[C@H](O)CC(=O)[C@@H]1C/C=C\CCCC(=O)O`, for which the compound was classed as inactive.
Consider `CCSC(=O)N(CC)CC`, for which the outcome was inactive.
On the same count and under the same terms, next, `COC(C)(C)OC`: “inactive”; `CCCCCCCC/C=C/C(=O)O`: “inactive”; `O=C(O)CCC(=O)c1ccc(-c2ccccc2)cc1`: “inactive”.
As for `CCN(CC)c1cccc(O)c1`, the call was inactive.
Still for that read-out and setting: to `O=C1NC(=O)c2cccc3cccc1c23` belongs “inactive”; to `CC(C)c1ccc(C(=O)N=C(N)N)cc1S(C)(=O)=O`, “inactive”; to `O=C(CCS)OCC(COC(=O)CCS)(COC(=O)CCS)COC(=O)CCS`, “inactive”.
The same measure, in the same setting: next, `Cc1ccc2c(c1)CCCN2`: “inactive”; `Nc1cccc2c(N)cccc12`: “inactive”.
Same read-out and setting: next, `CCN(CC)C(=O)/C(C#N)=C/c1cc(O)c(O)c([N+](=O)[O-])c1`: “inactive”.

The next assay is described as follows: qHTS assay to identify small molecule agonists of the TGF-beta/Smad signaling pathway - cell viability counter screen (AID 1346829). Also: top concentration of the series differs between compounds; nearly all actives have a fitted effect of over 45% in size. Particulars: SBE-bla HEK293T viability, CellTiter-Glo luminescence, 5 h; series mostly up to 76.8 µM. The procedure, abridged: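 After overnight seating at 37 C and 5% CO2, reporter cells got compounds for 5 hr and FRET substrate for 2 hr; cell viability then came from CellTiter-Glo luminescence.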
For the compound `C=CC(=O)NC(C)C`, the Potency result is “inactive”.
`CCCCCCCCCCCCCCCC(=O)OCC`: the Potency result was “inactive”.
Consider `CC(C)(C)C1(CCc2ccc(Cl)cc2)CO1` (stereo unspecified), for which the Potency entry is “inactive”.
`CC(=O)Oc1cccc(O)c1`: the Potency result is “inactive”.
`CSCC[C@H](NC(=O)[C@H](Cc1c[nH]c2ccccc12)NC(=O)CCNC(=O)OC(C)(C)C)C(=O)N[C@@H](CC(=O)O)C(=O)N[C@@H](Cc1ccccc1)C(N)=O`: the Potency result was “inactive”.
`O=C(Oc1ccccc1)c1ccc2ccccc2c1O`: the Potency entry is “inactive”.
With `CC(C)(C)S`, the Potency entry was “inactive”.
Still for that read-out and setting: to `CC[C@H]1OC(=O)[C@H](C)[C@@H](O[C@H]2C[C@@](C)(OC)[C@@H](O)[C@H](C)O2)[C@H](C)[C@@H](O[C@@H]2O[C@H](C)C[C@H](N(C)C)[C@H]2O)[C@](C)(O)C[C@@H](C)/C(=N\OCOCCOC)[C@H](C)[C@@H](O)[C@]1(C)O` belongs “inactive”.
The same measure, in the same setting: to `FC(F)(F)C(F)(F)C(F)(F)C(F)(F)CCI` belongs “inactive”; to `O=c1[nH]c2cc(C(F)(F)F)c(N3CCOCC3)cc2n(CP(=O)(O)O)c1=O`, “inactive”.
Same read-out and setting: to `C=Cc1ccc(OC(C)=O)cc1` belongs “inactive”.
Regarding `CCCCCCCC(=O)OCCCCCC`, the Potency result was “inactive”.
With `O=C(O)CCC(=O)OC[C@@H](NC(=O)C(Cl)Cl)[C@H](O)c1ccc([N+](=O)[O-])cc1`, the Potency entry was “inactive”.
The same measure, in the same setting: to `CCOC(=O)N1CCC(Nc2ccc(Cl)cc2N)CC1` belongs “inactive”; to `NC(=O)c1ccccc1[N+](=O)[O-]`, “inactive”.
Still for that read-out and setting: to `O=C1[C@@H]2[C@H]3CC[C@H](C3)[C@@H]2C(=O)N1CCCCN1CCN(c2ncccn2)CC1` belongs “inactive”.
The same measure, in the same setting: to `CC(=O)C(=O)CC(C)C` belongs “inactive”; to `CCCCCCCC/C=C\CCCCCCCC(=O)OCCO`, “inactive”; to `C1CCCCC1`, “inactive”.
As for `O=C1OC(=O)c2c(Br)c(Br)c(Br)c(Br)c21`, the Potency entry is “inactive”.
The same measure, in the same setting: next, `CN1CCCN(C(c2ccccc2)c2ccc(Cl)cc2)CC1` (stereo unspecified): “inactive”; `CNc1c2c(nn1C)CCCC2`: “inactive”.
With `CCCCC[C@H](O)/C=C/[C@H]1[C@H](O)CC(=O)[C@@H]1C/C=C\CCCC(=O)O`, the Potency entry is “inactive”.
On the same count and under the same terms, to `CCSC(=O)N(CC)CC` belongs “inactive”.
As for `COC(C)(C)OC`, the Potency entry is “inactive”.
`CCCCCCCC/C=C/C(=O)O`: the Potency entry was “inactive”.
On the same count and under the same terms, to `O=C(O)CCC(=O)c1ccc(-c2ccccc2)cc1` belongs “inactive”; to `O=C1NC(=O)c2cccc3cccc1c23`, “inactive”; to `Cc1ccc2c(c1)CCCN2`, “inactive”.
Still for that read-out and setting: next, `CC(C)(O)CCc1ccccc1`: “inactive”; `Nc1cccc2c(N)cccc12`: “inactive”; `CCN(CC)C(=O)/C(C#N)=C/c1cc(O)c(O)c([N+](=O)[O-])c1`: “inactive”.

The values above are taken from PubChem BioAssay (Tox21).
